Source: PubChem BioAssay (Tox21)
Records with an inconclusive call do not appear. Where a call stands in place of a potency, no number is given. A number with no mark means an inactive call. Activity calls are given as the source filed them. The call rests on the fitted dose curve; in most records, active means well fitted curve in the direction sought with a large enough effect in the repeat runs; inconclusive means weak or mixed curves; inactive means no such curve, though single readings can be large; an effect the other way counts as inactive or inconclusive.

Target: Nuclear receptor subfamily 1 group I member 3 (Homo sapiens) (UniProt Q14994)
Sequence (Q14994 whole entry, looked up): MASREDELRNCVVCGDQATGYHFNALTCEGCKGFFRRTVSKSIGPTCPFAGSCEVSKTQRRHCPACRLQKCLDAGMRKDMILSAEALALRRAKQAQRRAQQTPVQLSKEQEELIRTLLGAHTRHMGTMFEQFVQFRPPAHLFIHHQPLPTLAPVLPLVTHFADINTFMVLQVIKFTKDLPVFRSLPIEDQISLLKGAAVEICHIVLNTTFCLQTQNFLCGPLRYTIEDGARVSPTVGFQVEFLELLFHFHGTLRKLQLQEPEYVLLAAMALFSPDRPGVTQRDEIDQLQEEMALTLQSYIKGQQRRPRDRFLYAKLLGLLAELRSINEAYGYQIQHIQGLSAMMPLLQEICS
Assay: qHTS assay to identify small molecule antagonists of the constitutive androstane receptor (CAR) signaling pathway (AID 1224838);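 further: HepG2 cells stably expressing hCAR with CYP2B6 luciferase reporter stimulated by CITCO; nearly all actives have a fitted effect of over 40% in size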
Settings: HepG2-CYP2B6-hCAR luciferase, CITCO-stimulated, 24 h; series mostly up to 92.4 µM
Summary of the method: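 HepG2-CYP2B6-hCAR cells; 4 h pre-incubation; cpd (15 conc) + CITCO 50 nM final; 24 h, 37 C/5% CO2; ONE-Glo, luminescence.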
Potency means the concentration at half of the fitted maximal effect.

| SMILES | Potency | activity, negative = inhibition |
| --- | --- | --- |
| Nc1cccc2c(=O)[nH][nH]c(=O)c12 | inactive | – |
| CC(=O)Nc1ccccc1O | inactive | – |
| COc1ccnc2c1CCCCC2S(=O)c1nc2ccccc2[nH]1 (stereo unspecified) | inactive | – |
| Oc1ccc(CCNCCCCCCNCCc2ccccc2)cc1O | inactive | – |
| O=c1[nH]nc(-c2ccc([N+](=O)[O-])o2)o1 | inactive | – |
| COc1ccc(C(=O)Nc2ccccc2)cc1[N+](=O)[O-] | inactive | – |
| CCCCCCC/C=C/C=O | inactive | – |
| COC(=O)Cc1cccc2ccccc12 | inactive | – |
| COC(=O)C(C)(C)C | inactive | – |
| CC(C)C/C=C(\C=O)c1ccccc1 | inactive | – |
| CC(=O)Oc1cccc2c1C(=O)c1c(OC(C)=O)cc(C(=O)O)cc1C2=O | inactive | – |
| Oc1ccc(Oc2ccccc2)cc1 | inactive | – |
| CCCCCCCCCC(C)C=O (stereo unspecified) | inactive | – |
| O=Cc1ccc(Cl)c([N+](=O)[O-])c1 | inactive | – |
| CCn1nc(Cc2ccccc2)cc1C1CCN(C[C@H]2C[C@H](N(C)[C@@H](C(=O)O)C(C)C)C[C@@H]2c2cccc(F)c2)CC1 | inactive | – |
| CC1=CC(=C(c2ccc(N)cc2)c2ccc(N)cc2)C=CC1=N | – | 3.44% [at 8.39 µM] |
| Clc1cc(Cl)c2c(c1)N=C1CCCCCN1C2 | inactive | – |
| COC(=O)/C=C/C(C)=C\C=C\C(C)=C\C=C\C=C(C)\C=C\C=C(C)\C=C\C(=O)O | inactive | – |
| NC(=O)c1ccccc1C(N)=O | 30.8 µM (active) | – |
| O=C1c2ccccc2C(=O)c2c1ccc(O)c2O | inactive | – |
| CCCN(C1CCN(C(=O)C2CCNCC2)CC1)[C@@H]1CCc2ccc(OC)cc2C1 | inactive | – |
| CC(C)(C)c1ccc(CCC=O)cc1 | inactive | – |

Target: Nuclear receptor subfamily 1 group I member 3 (Homo sapiens) (UniProt Q14994)
Assay: qHTS assay to identify small molecule agonists of the constitutive androstane receptor (CAR) signaling pathway (AID 1224839); further: nearly all actives have a fitted effect of over 15% in size;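 on activation: HepG2 cells stably carrying human CAR and a CYP2B6 luciferase reporter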
Settings: HepG2 hCAR CYP2B6-luciferase, agonist mode, 24 h; series mostly up to 92.4 µM
Summary of the method: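 Compounds tested at 15 concentrations on HepG2 cells stably harbouring hCAR and CYP2B6-2.2kb reporter constructs, co-treated with PK11195 (0.75 uM final), 24 h at 37 C; luminescent reporter signal quantified.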

| SMILES | Potency | activation |
| --- | --- | --- |
| Nc1cccc2c(=O)[nH][nH]c(=O)c12 | inactive | – |
| CC(=O)Nc1ccccc1O | inactive | – |
| Cc1ccc(NC(=O)c2ccc(CN3CCN(C)CC3)cc2)cc1Nc1nccc(-c2cccnc2)n1 | 13.3 µM (active) | – |
| COc1ccnc2c1CCCCC2S(=O)c1nc2ccccc2[nH]1 (stereo unspecified) | 23.7 µM (active) | – |
| Oc1ccc(CCNCCCCCCNCCc2ccccc2)cc1O | inactive | – |
| COc1ccc(C(=O)Nc2ccccc2)cc1[N+](=O)[O-] | 30.9 µM (active) | – |
| CCCCCCC/C=C/C=O | inactive | – |
| COC(=O)Cc1cccc2ccccc12 | 34.4 µM (active) | – |
| Nc1ccccc1Nc1ccccc1 | 54.6 µM (active) | – |
| COC(=O)C(C)(C)C | inactive | – |
| CC(C)C/C=C(\C=O)c1ccccc1 | inactive | – |
| CC(=O)Oc1cccc2c1C(=O)c1c(OC(C)=O)cc(C(=O)O)cc1C2=O | inactive | – |
| COc1ccc(/C=C/c2cc(OC)cc(=O)o2)cc1 | 6.26 µM (active) | – |
| O=C1c2ccccc2C(=O)C1c1ccc2ccccc2n1 | 6.05 µM (active) | – |
| CCCCCCCCCC(C)C=O (stereo unspecified) | inactive | – |
| CC(C)CC(C)(C)C | 63.4 µM (active) | – |
| O=Cc1ccc(Cl)c([N+](=O)[O-])c1 | inactive | – |
| CCn1nc(Cc2ccccc2)cc1C1CCN(C[C@H]2C[C@H](N(C)[C@@H](C(=O)O)C(C)C)C[C@@H]2c2cccc(F)c2)CC1 | inactive | – |
| CC1=CC(=C(c2ccc(N)cc2)c2ccc(N)cc2)C=CC1=N | – | -0.508% [at 8.39 µM] |
| NC(=O)c1ccccc1C(N)=O | inactive | – |
| O=C1c2ccccc2C(=O)c2c1ccc(O)c2O | inactive | – |
| CCCN(C1CCN(C(=O)C2CCNCC2)CC1)[C@@H]1CCc2ccc(OC)cc2C1 | inactive | – |
| C(/C=C/C=C/Nc1ccccc1)=Nc1ccccc1 | inactive | – |
| CC(C)(C)c1ccc(CCC=O)cc1 | inactive | – |
